According to PubChem BioAssay AID1903 (Southern Research Specialized Biocontainment Screening …, 2009):
The whole screen tested about 310,000 compounds, of which about 1,200 (0.39%) were called active. The rule behind the calls is not given here. Only a sample is shown. Potency and affinity values are given separately.

target: Large T antigen (Simian virus 40) (UniProt P03070); test: TAg ATPase/helicase activity blockers – biochemical (AID 1903); settings: SV40 large T antigen ATPase/helicase inhibition assay; at 20 µM; stronger effect = higher value
Sequence (P03070 whole entry, looked up): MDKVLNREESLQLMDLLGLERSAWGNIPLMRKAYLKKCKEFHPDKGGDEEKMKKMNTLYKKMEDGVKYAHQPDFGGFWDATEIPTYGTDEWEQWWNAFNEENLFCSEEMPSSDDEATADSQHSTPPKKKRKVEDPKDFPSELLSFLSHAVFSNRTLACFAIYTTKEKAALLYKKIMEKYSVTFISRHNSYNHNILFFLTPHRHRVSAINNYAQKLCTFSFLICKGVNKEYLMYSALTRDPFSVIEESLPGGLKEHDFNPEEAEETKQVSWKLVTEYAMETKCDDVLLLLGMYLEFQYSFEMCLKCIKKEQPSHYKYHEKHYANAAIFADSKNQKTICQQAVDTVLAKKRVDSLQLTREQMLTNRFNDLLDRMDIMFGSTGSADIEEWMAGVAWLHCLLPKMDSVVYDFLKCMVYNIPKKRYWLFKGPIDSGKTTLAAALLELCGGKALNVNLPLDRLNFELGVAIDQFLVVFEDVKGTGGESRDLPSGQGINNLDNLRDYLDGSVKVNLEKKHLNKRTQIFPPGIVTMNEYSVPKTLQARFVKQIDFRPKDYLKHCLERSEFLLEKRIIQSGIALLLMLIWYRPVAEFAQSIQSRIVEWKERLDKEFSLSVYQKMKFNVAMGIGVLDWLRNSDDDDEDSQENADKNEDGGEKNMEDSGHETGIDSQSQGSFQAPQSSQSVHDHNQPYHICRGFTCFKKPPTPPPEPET

inhibition, inactive:
O=C(NCc1ccco1)/C(=C/c1ccc(F)cc1)NC(=O)c1ccccc1 5.2%
O=C(O)CC1(CC(=O)Nc2ccc3ccccc3n2)CCCCC1 10.8%
Cc1cccc(N=C2N=C(N)c3ccccc32)c1 0.797%
COc1ccc(-c2nc3ccccn3c2NC2CCCCC2)cc1SC1CCCCC1 9.08%
COc1ccc(-c2cn(Cc3ccc(C)cc3)nn2)cc1 5.41%
COCCOC(=O)C1=C(C)NC(=O)NC1c1cn(-c2ccccc2)nc1-c1cccs1 (stereo unspecified) 8.59%
Cc1cccc(Oc2ccccc2N)c1 -2.44%
O=C(Nc1ccc(N2CCN(c3ccc(O)cc3)CC2)cc1)Oc1ccccc1 16.3%
CC(=O)Nc1ccc(NC(=O)Oc2ccccc2)cc1 16.2%
O=C(CC1C(=O)NCCN1CC(c1ccccc1)c1ccccc1)NC1CC1 (stereo unspecified) 3.88%
OCC1(CCCc2ccccc2)CCN(C2CCC2)CC1 4.13%
O=C(COC(=O)C1=COCCO1)NCc1ccc(F)cc1 17.7%
Cc1ccccc1OCCC(=O)Nc1ccc(F)c(Cl)c1 7.2%
CCCCCCCCC1=NCCc2c1[nH]c1ccccc21 7.25%
Cc1cc(=O)[nH]c2cc(O)ccc12 12.9%
COc1cccc(C=Nc2ccccc2C(=O)Nc2ccccc2)c1O 1.08%
Nc1cc(-c2ccc(Cl)cc2)nn1S(=O)(=O)c1ccccc1 0.87%
COc1ccc(/C=C(\C#N)C(=O)NCc2ccccc2)cc1O 8.17%
CCc1ccc(NC(=O)/C(C#N)=C\c2ccc(OC)c(C(=O)O)c2)cc1 1.43%
N#C/C(=C/c1ccc(N2CCOCC2)o1)C(=O)Nc1ccccc1 8.94%
N#C/C(=C/c1ccc(N2CCCCC2)o1)C(=O)Nc1ccc(Cl)cc1 22.3%
COc1ccc(/C=C(/C#N)C(=O)Nc2ccccc2C)cc1C(=O)O 9.24%
COc1ccc(/C=C(\C#N)C(=O)Nc2cccc3ncccc23)cc1OC 6.66%
N#C/C(=C\c1ccc(O)c(Br)c1)C(=O)NCc1ccccc1 12.1%
COc1cc(/C=C(\C#N)C(=O)Nc2cccc3ncccc23)ccc1O 3.35%
CCOP(=O)(O)c1ccccc1OCCOCCOc1ccccc1P(=O)(O)OCC -4.92%
COc1ccc(Cl)cc1Nc1nc(-c2sc(NC(=O)c3ccccc3)nc2C)cs1 2.67%
CCOC(=O)Cn1c(=NC(=O)C(C)C)sc2c(C)cc(C)cc21 14%
CCCc1nnc(NC(=O)CCC(=O)N2CCCCC2CC)s1 (stereo unspecified) 6.09%
COc1cc(/C=C(\C#N)C(=O)NCCc2ccccc2)cc(OC)c1O 23.4%
N#C/C(=C\c1ccc(O)c(O)c1)C(=O)NCCCc1ccccc1 37.7%
CC(NC(=O)/C(C#N)=C/c1ccc(C(=O)O)cc1)c1ccccc1 (stereo unspecified) 2.43%
COc1cc(/C=C(\C#N)C(=O)N2CCc3ccccc32)ccc1O 57%
COc1ccc(/C=C(\C#N)C(=O)NC(C)c2ccccc2)cc1O (stereo unspecified) 4.31%
CN1C(=O)S/C(=C\c2ccccc2OCc2ccc(C(=O)O)cc2)C1=O 10.5%
O=C(C(=O)N1CCCc2ccccc21)N1CCCc2ccccc21 -4.81%
O=C1NC(=S)N/C1=C\c1ccccc1OCc1ccc(C(=O)O)cc1 11.5%
Cc1nnc(NC(=O)CSc2n[nH]c(-c3ccccc3)n2)s1 -0.77%
O=C(CC(C(=O)N1CCc2ccccc21)n1ccnc1)NCC1CCCO1 (stereo unspecified) 2.93%
COc1ccccc1N(C)S(=O)(=O)c1ccc(C(=O)OCC(=O)NCC(F)(F)F)cc1 21.8%
COc1ccc(OCCCC(=O)OCC(=O)NNC(=O)c2ccc([N+](=O)[O-])cc2)cc1 11.8%
COc1ccc2c(=O)c(N3C(=O)c4ccccc4C3=O)c(C)oc2c1 0.21%
COc1ccc(C)cc1NC(=O)Nc1ccc2c(c1)CCC2 -11.4%
COC(=O)c1ccc(COc2ccccc2/C=C(\C#N)C(=O)Nc2ccc(C)cc2)cc1 3.16%
N#C/C(=C/c1ccc(C(=O)O)cc1)C(=O)Nc1ccccc1 2.52%
N#C/C(=C/c1ccc(O)c([N+](=O)[O-])c1)C(=O)Nc1ccccc1 6.93%
COc1cc(/C=C(/C#N)C(=O)Nc2ccccc2)c(Br)cc1OCc1ccc(C(=O)O)cc1 12.2%
CCOC(=O)Cc1csc(NC(=O)CCCN2C(=O)c3ccccc3C2=O)n1 1.05%
Cc1[nH]c2ccccc2c1C(Nc1nccs1)c1ccncc1 (stereo unspecified) 0.2%
CCOc1ccc(NC(=O)CCn2c(=O)[nH]c3ccsc3c2=O)cc1 9.67%
Cc1ccc(S(=O)(=O)N(C)C)cc1NC(=O)CSc1nc2ccccc2c(=O)n1CC1CCCO1 (stereo unspecified) 23.7%
O=C(Nc1ncccn1)C1=C(O)c2ccccc2S(=O)(=O)N1Cc1ccccc1 2.54%
Cc1cc(Cl)c(S(=O)(=O)NC2CCCCC2)cc1OCC(=O)Nc1nncs1 1.03%
Cc1ccc(NC(=O)CCNS(=O)(=O)c2ccc3c(c2)CCC(=O)N3)c(Br)c1 3.77%
Cc1ccccc1NC(=O)CCNS(=O)(=O)c1ccc2c(c1)CCC(=O)N2 5.35%
CC(C)(C)n1nc2c(c1NC(=O)Cc1cccc3ccccc13)CS(=O)(=O)C2 2.22%
Brc1cccc(Cn2c(-c3cncs3)nc3ccccc32)c1 12%
CC(=O)c1cccc(NC(=O)COC(=O)COc2ccccc2C)c1 2.51%
CC(C)c1cc2cc3ccc(=O)oc3cc2o1 4.47%
COc1cc2ccc(=O)oc2cc1O 2.12%
O=C1CCCc2[nH]nc(-c3cccnc3)c21 12%
Cc1c(C)c2cc(Cl)c(O)c(CN(C)C)c2oc1=O 6.8%
Cc1c(Br)c(=O)oc2c(Br)c(O)ccc12 23.7%
C/C(=N\N=C\c1ccccc1F)c1nnn(-c2nonc2N)c1C -1.72%
O=C(NCc1ccc(Cl)cc1)c1cnn2ccccc12 3.57%
O=C(Nc1ccccc1)N1CCOCC1 12.8%
O=C(Nc1ccc(Nc2ccccc2)cc1)c1ccccc1 16.9%
CCC(=O)Nc1ccc(Nc2ccccc2)cc1 33.2%
O=C(Nc1ccc(F)cc1)N1CCOCC1 0.68%
O=C(Nc1ccccc1)Nc1ccc(Nc2ccccc2)cc1 25.8%
O=C(O)C1CCCCC1C(=O)Nc1ccc(-c2ccccc2)cc1 (stereo unspecified) -3.79%
CC(=O)Nc1ccc(Nc2ccccc2)cc1 23.7%
O=C(O)C1CCCCC1C(=O)Nc1ccccc1Nc1ccccc1 (stereo unspecified) 20.9%
CC(=O)COc1ccc2c(c1C)O/C(=C\c1ccco1)C2=O 35.5%
CCN1C(=O)CC(c2ccc(OC(C)C)cc2)C1=O (stereo unspecified) -0.45%
CC[C@H](C)[C@H](NC(N)=O)C(=O)Nc1ccc(NC(C)=O)cc1 9.4%
CCOC(=O)c1cnc(N)nc1C(F)(F)F -4.94%
O=C(COC(=O)c1ccc2c(c1)OCCO2)Nc1cc(S(=O)(=O)N2CCOCC2)ccc1Cl 12.3%
COCCn1c(N2CCCC2)nc2c1c(=O)[nH]c(=O)n2C 5.19%
Cc1ccc(-c2nnc(CCC(=O)N(C)Cc3nccs3)o2)s1 -8.55%
Nc1ccc(S(=O)(=O)c2ccc(N)c(N)c2)cc1 20.9%
Nc1cccc(S(=O)(=O)c2ccc(N)c(N)c2)c1 25.5%
O=C(c1cnn2c(C(F)F)cc(-c3ccccc3)nc12)N1CCCCC1c1cccnc1 (stereo unspecified) 1.99%
COc1ccc(NC(=O)c2ccc3c(c2)NC(=O)CO3)cc1OC -1.26%
Cc1ccccc1S(=O)(=O)Cc1ccc(C(=O)NC2CC2)o1 11.4%
CCC1=NN2C(=N)/C(=C/c3ccc(OS(=O)(=O)c4ccc(C)cc4)c(OC)c3)C(=O)N=C2S1 15.3%
CCOc1cc(/C=C2/C(=N)N3N=C(CC)SC3=NC2=O)ccc1OC(=O)c1ccco1 1.88%
CCC1=NN2C(=N)/C(=C\c3ccc(OCCOc4ccccc4)c(OC)c3)C(=O)N=C2S1 10.4%
COc1cc(/C=C2\C(=N)N3N=C(S(C)(=O)=O)SC3=NC2=O)ccc1OS(=O)(=O)c1ccccc1 26.3%
COc1cc(/C=C2/C(=N)N3N=C(C)SC3=NC2=O)ccc1OS(=O)(=O)c1ccc(C)cc1 3.08%
COc1cc(/C=C2\SC(c3ccc(C)cc3)=NC2=O)ccc1O 23.4%
CC(CCc1ccccc1)C(=O)NO (stereo unspecified) -1.59%
Cc1cc(NC(=O)c2cccc(S(=O)(=O)Nc3cccc(C(=O)O)c3)c2)no1 12.5%
CCOc1ccc(N2C(=O)CC(N3CCN(C(=O)CN4CCCC4)CC3)C2=O)cc1 (stereo unspecified) 15.8%
CN(C)CCN(C(=O)c1ccc(S(=O)(=O)N(C)C)cc1)c1nc2cc3c(cc2s1)OCCO3 3.41%
Cc1cccc(C(=O)N[C@H](C(=O)NCCc2ccc(S(N)(=O)=O)cc2)C(C)C)c1 9.44%
